{"source": "the supplement of paper PMC3334620", "note": "Whole data set: some 33,000 sequences, median “E-score (-0.5 to 0.5)” near -0.035, cut for the highest 2% near 0.35. The full list was thinned out, with the highest values kept by preference."}
{"target": "T1, Pdr3 (UniProt P33200)", "T1 sequence": "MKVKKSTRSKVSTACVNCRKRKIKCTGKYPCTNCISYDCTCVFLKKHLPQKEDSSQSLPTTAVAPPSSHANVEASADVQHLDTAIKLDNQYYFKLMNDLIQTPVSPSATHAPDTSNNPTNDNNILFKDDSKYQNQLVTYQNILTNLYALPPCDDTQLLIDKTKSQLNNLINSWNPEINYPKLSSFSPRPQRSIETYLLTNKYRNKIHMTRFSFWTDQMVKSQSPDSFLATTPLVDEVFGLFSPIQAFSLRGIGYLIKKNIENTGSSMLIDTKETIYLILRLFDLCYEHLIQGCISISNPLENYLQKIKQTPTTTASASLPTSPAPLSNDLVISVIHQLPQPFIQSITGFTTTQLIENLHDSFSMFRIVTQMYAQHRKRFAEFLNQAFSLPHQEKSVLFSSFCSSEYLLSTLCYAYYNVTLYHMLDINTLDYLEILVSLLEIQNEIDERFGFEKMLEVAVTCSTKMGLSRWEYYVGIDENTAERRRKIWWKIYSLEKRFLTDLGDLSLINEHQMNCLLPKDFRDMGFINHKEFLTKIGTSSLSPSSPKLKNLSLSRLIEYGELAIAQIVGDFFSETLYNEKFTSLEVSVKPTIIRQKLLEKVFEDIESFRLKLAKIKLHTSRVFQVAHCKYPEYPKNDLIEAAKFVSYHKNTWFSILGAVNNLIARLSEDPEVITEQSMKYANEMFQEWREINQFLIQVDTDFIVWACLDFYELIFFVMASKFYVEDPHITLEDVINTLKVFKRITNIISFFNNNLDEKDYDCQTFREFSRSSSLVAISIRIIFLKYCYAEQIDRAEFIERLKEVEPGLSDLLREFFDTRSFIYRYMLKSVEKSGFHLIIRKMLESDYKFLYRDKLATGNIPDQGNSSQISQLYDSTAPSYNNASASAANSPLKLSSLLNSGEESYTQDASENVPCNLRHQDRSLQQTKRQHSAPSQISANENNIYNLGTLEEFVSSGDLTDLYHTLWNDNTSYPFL", "assay": "PBM E-score (8-mer binding enrichment) (E-score (-0.5 to 0.5)); higher = stronger / more preferred TF binding", "conditions": "protein concentration: 200 nM; construct: GST-full length", "outline": "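Universal all-10-mer Agilent arrays, fresh or stripped once, were converted to double-stranded form by primer extension. GST-tagged yeast transcription factors from PURExpress in vitro transcription/translation, full-length or DNA-binding domain only, were applied at about 100-200 nM and detected with fluorescent anti-GST. After masliner normalisation, the Universal PBM Analysis Suite scored each ungapped eight-base word together with its reverse complement by E-score.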"}
{"sequence": "ACTCTGCA", "PBM E-score": -0.125}
{"sequence": "ATCTCAGG", "PBM E-score": 0.00088}
{"sequence": "ATCAGCGG", "PBM E-score": 0.364}
{"sequence": "AGCCCCGG", "PBM E-score": 0.303}
{"sequence": "GATAGTGC", "PBM E-score": -0.0798}
{"sequence": "CATTCCGC", "PBM E-score": 0.421}
{"sequence": "AGGATAAC", "PBM E-score": -0.212}
{"sequence": "CCGGTCCC", "PBM E-score": 0.312}
{"sequence": "GATTCCGC", "PBM E-score": 0.455}
{"sequence": "AGGGAAAG", "PBM E-score": -0.106}
{"sequence": "AGAAGCCG", "PBM E-score": 0.213}
{"sequence": "ATCCGGAC", "PBM E-score": 0.355}
{"sequence": "ACGCGGCC", "PBM E-score": 0.0489}
{"sequence": "AGTCGGCC", "PBM E-score": 0.13}
{"sequence": "CGTGGACA", "PBM E-score": 0.108}
{"sequence": "AGTTTGAT", "PBM E-score": 0.0669}
{"sequence": "ATCCCGCG", "PBM E-score": 0.465}
{"sequence": "TATCCGGA", "PBM E-score": 0.446}
{"sequence": "GTGGAAGA", "PBM E-score": -0.0507}
{"sequence": "ACGGATCT", "PBM E-score": 0.271}
{"sequence": "CAAGGGCA", "PBM E-score": -0.0651}
{"sequence": "CACGGGCC", "PBM E-score": 0.196}
{"sequence": "GATTCCCA", "PBM E-score": 0.0551}
{"sequence": "GATGCGCA", "PBM E-score": 0.0246}
{"sequence": "ACATCCGA", "PBM E-score": 0.259}
{"sequence": "ATCTGGTC", "PBM E-score": -0.051}
{"sequence": "CCTACGGA", "PBM E-score": 0.239}
{"sequence": "TATACGGA", "PBM E-score": 0.221}
{"sequence": "CGGGGACG", "PBM E-score": 0.124}
{"sequence": "CTGGCGGA", "PBM E-score": 0.131}
{"sequence": "AGCCCGGA", "PBM E-score": 0.355}
{"sequence": "ACCACAGG", "PBM E-score": -0.238}
{"sequence": "CCGCCACC", "PBM E-score": 0.0657}
{"sequence": "ATGGAATC", "PBM E-score": 0.205}
{"sequence": "CCCGCCGG", "PBM E-score": 0.373}
{"sequence": "CGGGAACA", "PBM E-score": 0.358}
{"sequence": "AGTTGCCG", "PBM E-score": 0.196}
{"sequence": "GTCCTCTA", "PBM E-score": -0.222}
{"sequence": "GGGGAACA", "PBM E-score": -0.00834}
{"sequence": "ACCGGAGC", "PBM E-score": 0.356}
{"sequence": "TATCCTGA", "PBM E-score": -0.107}
{"sequence": "CGGTCGAA", "PBM E-score": 0.0584}
{"sequence": "CCGGGGAC", "PBM E-score": 0.234}
{"sequence": "ATGTCCGG", "PBM E-score": 0.375}
{"sequence": "AGCGGTAA", "PBM E-score": 0.045}
{"sequence": "GCCGGGAC", "PBM E-score": 0.316}
{"sequence": "GTACTCGA", "PBM E-score": -0.0779}
{"sequence": "AACGGGAC", "PBM E-score": 0.217}
{"sequence": "GAACGGCA", "PBM E-score": 0.256}
{"sequence": "ACTATCAC", "PBM E-score": -0.18}
{"sequence": "CCTTTCCG", "PBM E-score": 0.387}
{"sequence": "CAGATGCG", "PBM E-score": -0.126}
{"sequence": "AACCTTTG", "PBM E-score": -0.165}
{"sequence": "ACGCGGGC", "PBM E-score": 0.17}
{"sequence": "GATCTTAC", "PBM E-score": -0.113}
{"sequence": "CCCATTGC", "PBM E-score": -0.0113}
{"sequence": "ATGACCAA", "PBM E-score": -0.0317}
{"sequence": "ATGGAATG", "PBM E-score": 0.184}
{"sequence": "CGGGGACC", "PBM E-score": 0.291}
{"sequence": "GTTGCGGA", "PBM E-score": 0.236}
{"sequence": "ACCGGGGG", "PBM E-score": 0.0642}
{"sequence": "GGGAACCC", "PBM E-score": 0.133}
{"sequence": "AGGATCCG", "PBM E-score": 0.301}
{"sequence": "GTCAAAGA", "PBM E-score": -0.212}
{"sequence": "CCGGACGA", "PBM E-score": 0.36}
{"sequence": "CGAGTCGC", "PBM E-score": -0.0735}
{"sequence": "ATGAAGCA", "PBM E-score": -0.152}
{"sequence": "ACCGGCTC", "PBM E-score": 0.122}
{"sequence": "ACGGAGTC", "PBM E-score": 0.193}
{"sequence": "CAGGAAGG", "PBM E-score": -0.317}
{"sequence": "ATTCCGCA", "PBM E-score": 0.379}
{"sequence": "AACGGACG", "PBM E-score": 0.241}
{"sequence": "CCAGCCTA", "PBM E-score": -0.182}
{"sequence": "GCAACGTA", "PBM E-score": -0.192}
{"sequence": "ATGGATAC", "PBM E-score": -0.0299}
{"sequence": "CTATGGCC", "PBM E-score": -0.124}
{"sequence": "CCGGAAAG", "PBM E-score": 0.414}
{"sequence": "ACCCGGCG", "PBM E-score": 0.276}
{"sequence": "CGGCGGTC", "PBM E-score": 0.145}
{"sequence": "GGATCGGA", "PBM E-score": 0.359}
{"sequence": "CACAGTAC", "PBM E-score": -0.0825}
{"sequence": "CCGGGTGA", "PBM E-score": 0.404}
{"sequence": "CTCGCGCA", "PBM E-score": -0.029}
{"sequence": "TAAACGTA", "PBM E-score": -0.137}
{"sequence": "GCTCGTAC", "PBM E-score": -0.126}
{"sequence": "ACCTGGCC", "PBM E-score": 0.162}
{"sequence": "CATGGGAG", "PBM E-score": -0.124}
{"sequence": "ACGGCCGG", "PBM E-score": 0.344}
{"sequence": "GTCCGGAA", "PBM E-score": 0.457}
{"sequence": "AAGTGCAC", "PBM E-score": 0.0238}
{"sequence": "CGGGGAAC", "PBM E-score": 0.258}
{"sequence": "ATTCCTGC", "PBM E-score": 0.221}
{"sequence": "CCACGTGA", "PBM E-score": -0.0844}
{"sequence": "CCGGAATA", "PBM E-score": 0.437}
{"sequence": "GATCTACC", "PBM E-score": 0.00285}
{"sequence": "TTCCGAAA", "PBM E-score": 0.41}
{"sequence": "AGACCGGA", "PBM E-score": 0.254}
{"sequence": "AACACGGC", "PBM E-score": 0.154}
{"sequence": "CAGCCGAA", "PBM E-score": 0.0741}
